# According to PubChem BioAssay (NCATS):
# Inconclusive results are not listed. Where a call stands in place of a potency, no number is given. The source made the active and inactive calls. Unless noted, the call rests on the fitted dose curve; in most records, active means well fitted curve in the direction sought with a large enough effect; inconclusive means small, poorly fitted or top-dose-only effect, or another doubt; inactive means no such curve, though single readings can be large; an effect the other way counts as inactive or inconclusive.
# Legend:
# [1] = qHTS to identify inhibitors of the type 1 interferon - major histocompatibility complex class I in skeletal muscle: primary screen against the NCATS Mechanism Interrogation Plate v5.0 (MIPE) Libary (AID 1347411); conditions: iHSKM cells + IFN-b, HiBiT-tagged MHC-I luminescence, 24 h; series mostly up to 45.8 µM; further: nearly all actives have a fitted effect of over 65% in size; further: potency means the concentration at half of the fitted maximal effect
# Procedure, shortened: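 IFN-beta-driven (4 ng/ml) HLA-B-HiBit expression in CRISPR-tagged C25cl48 myoblasts; compounds 11-pt, 1:3, max 46 uM, 24 hr exposure; lytic NanoLuc complementation luminescence.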
# [2] = Cytotoxicity counterscreen for inhibitors of SARS-CoV-2 cell entry (AID 1645845; calls by dose curve; further: nearly all actives have a fitted effect of over 50% in size; further: potency means the concentration at half of the fitted maximal effect); conditions: cell viability (SARS-CoV-2 entry assay cells); series mostly up to 57.1 µM
# Procedure, shortened: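 ATP-content luminescence (ATPLite 1step, 15 min RT) read after 48 h compound exposure of Expi293F cells stably expressing human ACE2; normalized to cells-only wells and media-only wells.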
# [3] = OV-KATE Cancer Cell Toxicity qHTS against the NCATS CANVASS Library (AID 1347345); conditions: OV-KATE cells viability, CellTiter-Glo luminescence, 72 h; series mostly up to 38.3 µM
# Procedure, shortened: (§1)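 Bortezomib titration and single-dose wells served as plate controls. Test compounds, 11 points, acted on 1000 cells/well for 72 h at 37 degrees C; CellTiter-Glo luminescence quantified remaining viable cells.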
# [4] = HPAF-II Cancer Cell Toxicity qHTS against the NCATS CANVASS Library (AID 1347346); conditions: HPAF-II viability, CellTiter-Glo ATP luminescence, 72 h; series mostly up to 38.3 µM; further: nearly all actives have a fitted effect of over 55% in size
# Procedure, shortened: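 Using 1000 HPAF-II cells per well, we titrated compounds over 11 concentrations for 72 h at 37 degrees C/5% CO2, with bortezomib as control. Cell survival was quantified by CellTiter-Glo luminescence.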
# [5] = UWB1.289 Cancer Cell Toxicity qHTS against the NCATS CANVASS Library (AID 1347347); conditions: UWB1.289 viability, CellTiter-Glo luminescence, 72 h; series mostly up to 38.3 µM; further: nearly all actives have a fitted effect of over 60% in size
# Procedure, shortened: as §1
# [6] = OV-SAHO Cancer Cell Toxicity qHTS against the NCATS CANVASS Library (AID 1347348); conditions: OV-SAHO viability, CellTiter-Glo luminescence, 72 h; series mostly up to 38.3 µM; further: nearly all actives have a fitted effect of over 55% in size
# Procedure, shortened: as §1
# [7] = Panc-1005 Cancer Cell Toxicity qHTS against the NCATS CANVASS Library (AID 1347349); conditions: Panc-1005 viability, CellTiter-Glo luminescence, 72 h; series mostly up to 38.3 µM; further: nearly all actives have a fitted effect of over 60% in size
# Procedure, shortened: as §1
# [8] = SW1088 Cancer Cell Toxicity qHTS against the NCATS CANVASS Library (AID 1347350); conditions: SW1088 viability, CellTiter-Glo luminescence, 72 h; series mostly up to 38.3 µM; further: nearly all actives have a fitted effect of over 75% in size
# Procedure, shortened: as §1
# [9] = COV-362 Cancer Cell Toxicity qHTS against the NCATS CANVASS Library (AID 1347352); conditions: COV-362 viability, CellTiter-Glo luminescence, 72 h; series mostly up to 38.3 µM
# Procedure, shortened: (§2)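 Using an ATP-based luminescent reagent after three days of treatment, toxicity is scored across an eleven-concentration range in wells holding 1000 cells each.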
# [10] = UWB1.289-WTBRCA1 Cancer Cell Toxicity qHTS against the NCATS CANVASS Library (AID 1347354); conditions: UWB1.289-WTBRCA1 viability, CellTiter-Glo luminescence, 72 h; series mostly up to 38.3 µM
# Procedure, shortened: as §2
# [11] = HPAF-II 24hr Apoptosis Induction qHTS against the NCATS CANVASS Library (AID 1347356); conditions: HPAF-II caspase-3/7 Caspase-Glo luminescence; series mostly up to 46.1 µM
# Procedure, shortened: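 Using an 11-point qHTS format, HPAF-II cells in DMEM/10% FBS received compounds for 24 h; doxorubicin titration as control. Caspase-3/7 activity quantified by DEVD-luciferase luminescence.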
# [12] = HEK293 18hr Apoptosis Induction qHTS against the NCATS CANVASS Library (AID 1347357); conditions: HEK293 caspase-3/7 Caspase-Glo luminescence; series mostly up to 46.1 µM
# Procedure, shortened: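 Natural products applied to HEK293 for 18 hr; Caspase-Glo 3/7 readout.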
# [13] = HEK293 24hr Apoptosis Induction qHTS against the NCATS CANVASS Library (AID 1347359); conditions: HEK293 caspase-3/7 activation, Caspase-Glo luminescence; series mostly up to 46.1 µM
# Procedure, shortened: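 Caspase-3/7 activation measured as luminescence from the DEVD-based Caspase-Glo reagent, 15 min at room temperature, following 24-hour compound treatment of HEK293 cells.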
# [14] = test system: NAD(P)H diaphorase (Clostridium kluyveri); experiment: Diaphorse counterscreen qHTS: Assay Interference Panel against the NCATS CANVASS Library (AID 1347362); conditions: Diaphorase enzyme, resazurin to resorufin fluorescence; series mostly up to 57.5 µM
# Procedure, shortened: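 Counterscreen for coupling-enzyme interference: resorufin fluorescence from resazurin/NADH turnover, read after 5 min at room temperature. Compounds were tested over an 11-point series after 15 min dark preincubation with diaphorase in PBS-Tween.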
# [15] = target: Luciferin 4-monooxygenase (Photinus pyralis) (UniProt P08659); experiment: Firefly luciferase counterscreen qHTS: Assay Interference Panel against the NCATS CANVASS Library (AID 1347363); conditions: purified firefly luciferase, luminescence inhibition, 5 min; series mostly up to 57.5 µM
# Sequence of Luciferin 4-monooxygenase (Photinus pyralis) (P08659 whole entry, looked up): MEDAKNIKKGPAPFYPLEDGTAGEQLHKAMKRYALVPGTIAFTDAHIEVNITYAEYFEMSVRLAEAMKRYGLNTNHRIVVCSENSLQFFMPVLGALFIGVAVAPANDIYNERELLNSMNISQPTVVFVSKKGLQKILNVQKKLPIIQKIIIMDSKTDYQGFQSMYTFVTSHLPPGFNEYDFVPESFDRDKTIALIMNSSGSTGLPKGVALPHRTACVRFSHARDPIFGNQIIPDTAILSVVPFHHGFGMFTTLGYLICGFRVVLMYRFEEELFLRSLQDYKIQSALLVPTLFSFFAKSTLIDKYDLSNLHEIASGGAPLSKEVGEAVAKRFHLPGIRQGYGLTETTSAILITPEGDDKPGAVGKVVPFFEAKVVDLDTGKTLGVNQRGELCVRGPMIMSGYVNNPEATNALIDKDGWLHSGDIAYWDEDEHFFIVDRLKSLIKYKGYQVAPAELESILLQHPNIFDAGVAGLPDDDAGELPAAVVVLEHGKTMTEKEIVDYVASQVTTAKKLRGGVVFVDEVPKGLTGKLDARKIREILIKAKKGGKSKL
# Procedure, shortened: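 Luminescence inhibition readout: compounds (11-point qHTS) sat 15 min at room temperature with substrate mix (0.013 mM luciferin and ATP), then firefly luciferase was added and signal read 5 min later.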
# [16] = KB-3-1 Cancer Cell Toxicity qHTS against the NCATS CANVASS Library (AID 1347366); conditions: KB-3-1 viability, CellTiter-Glo luminescence, 72 h; series mostly up to 46.1 µM; further: nearly all actives have a fitted effect of over 75% in size
# Procedure, shortened: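 Cytotoxicity toward KB-3-1 cells (500/well, DMEM + 10% FBS) was scored by CellTiter-Glo luminescence following 72 hr exposure at 37C, with bortezomib titrated as control.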
# [17] = MCF7 Cancer Cell Toxicity qHTS against the NCATS CANVASS Library (AID 1347369); conditions: MCF7 viability, ATP luminescence (CellTiter-Glo), 72 h; series mostly up to 46 µM
# Procedure, shortened: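 This 72 hr qHTS scored MCF7 viability by CellTiterGlo luminescence, with 500 cells/well; bortezomib titration ran as control.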
# [18] = J3T Cancer Cell Toxicity qHTS against the NCATS CANVASS Library (AID 1347371); conditions: J3T dog glioma viability, ATP luminescence, 72 h; series mostly up to 46.1 µM
# Procedure, shortened: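 ATP-based cytotoxicity in canine J3T cells: 72 hr exposure at 37C, 11-point titration, CellTiterGlo luminescent detection.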
# [19] = Confirmatory qHTS for activators (rescue) of SARS-CoV-2 Cytopathic Effect (CPE) (AID 1508606; calls by dose curve; further: potency means the concentration at half of the fitted maximal effect; nearly all actives have a fitted effect of over 70% in size); conditions: Vero E6 SARS-CoV-2 CPE rescue, viability luminescence; series mostly up to 20 µM
# [20] = Primary qHTS to identify inhibitors of SARS-CoV-2 cell entry (AID 1645846; calls by dose curve; further: nearly all actives have a fitted effect of over 45% in size); conditions: SARS-CoV-2 pseudovirus cell entry assay, luminescence; activity change, negative = inhibition: at 57.1 µM (top of the series) unless noted; series mostly up to 57.1 µM
# Procedure, shortened: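 Using luciferase-reporting pseudoviruses carrying Wuhan-Hu-1 spike, the screen tracks entry into stably ACE2-expressing cells over 48 hr. Activity is expressed relative to spike particles versus particles lacking any fusion protein.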
structure (smiles),measurement,setting,value
COc1cc(C(=O)N2CC[C@@H](O)[C@@H](N)C2)cc2nc(-c3cc4ccccc4n3CC3CC3)n(C)c12,Potency,[1],inactive
same,Potency,[2],inactive
C/C=C1/CN2CC[C@]34C(=Nc5ccccc53)[C@@H]2C[C@@H]1[C@H]4C(=O)OC,Potency,[3],inactive
same,Potency,[4],inactive
same,Potency,[5],inactive
same,Potency,[6],inactive
same,Potency,[7],inactive
same,Potency,[8],inactive
same,Potency,[9],inactive
same,Potency,[10],inactive
same,outcome,[11],inactive
same,Potency,[12],inactive
same,Potency,[13],inactive
same,outcome,[14],inactive
same,outcome,[15],inactive
same,Potency,[16],inactive
same,Potency,[17],inactive
same,Potency,[18],inactive
CN1C(=O)[C@]23CC4C(C)(C)[C@@]5(C[C@@]41CN2CC[C@@]3(C)O)C(=O)Nc1c5ccc2c1OC=CC(C)(C)O2 (stereo partly specified),Potency,[3],inactive
same,Potency,[4],inactive
same,Potency,[5],inactive
same,Potency,[6],inactive
same,Potency,[7],inactive
same,Potency,[8],inactive
same,Potency,[9],inactive
same,Potency,[10],inactive
same,outcome,[11],inactive
same,Potency,[12],inactive
same,Potency,[13],inactive
same,outcome,[14],inactive
same,outcome,[15],inactive
same,Potency,[16],inactive
same,Potency,[17],inactive
same,Potency,[18],inactive
C/C=C(\C)C(=O)O[C@H]1CC2C(=C1C)[C@H]1OC(=O)[C@](C)(O)[C@]1(O)[C@H](OC(=O)CCC)C[C@@]2(C)OC(C)=O (stereo partly specified),Potency,[19],2.2 µM (active)
NC(=O)[C@@H](CC1CC1)[C@@H](CCC(F)(F)F)C(=O)N[C@H]1N=C(c2ccccc2)c2cccc(F)c2NC1=O,Potency,[1],inactive
same,Potency,[2],inactive
same,"activity change, negative = inhibition",[20],-2.84%
C[C@H](Nc1ncnc2nc[nH]c12)c1nc2ccc(F)cc2c(=O)n1-c1ccccc1,"activity change, negative = inhibition",[20],-57.8%
COc1ccc(CCNCc2ccc(OC)c3ccccc23)cc1,Potency,[19],11.2 µM (active)
CN1CN(c2ccccc2)C2(CCN(CCCC(=O)c3ccc(F)cc3)CC2)C1=O,Potency,[19],7.08 µM (active)
CC[C@H]1/C=C\C=C/C[C@@H](C)[C@H](O)[C@@](C)(O)C(=O)[C@@H](C)[C@H](O)[C@@H](C)C(=O)[C@@H](C)[C@H](O)[C@@H](C)/C=C\C(=O)O[C@@H]2[C@H](C)[C@H](CC1)O[C@]1(CC[C@H](C)[C@H](C[C@@H](C)O)O1)[C@H]2C,Potency,[1],20.8 µM (active)
same,Potency,[2],20 µM (active)
CC(C)C(=O)O[C@H]1[C@@H]2[C@H](C)C(=O)O[C@@H]2C[C@@H](C)[C@@H]2C=CC(=O)[C@]21C,Potency,[19],7.94 µM (active)
C/C(=C\c1csc(C)n1)[C@@H]1C[C@@H]2O[C@@H]2CCC[C@H](C)[C@H](O)[C@@H](C)C(=O)C(C)(C)[C@@H](O)CC(=O)O1,Potency,[1],inactive
same,Potency,[2],inactive
same,"activity change, negative = inhibition",[20],-70%
COc1ccc(C(C)(C)C)cc1CN[C@H]1C2CCN(CC2)[C@H]1C(c1ccccc1)c1ccccc1,Potency,[2],inactive
Cc1ncc(OC[C@@]2(c3cccc(F)c3)C[C@H]2C(=O)Nc2ccc(F)cn2)c(C)n1,Potency,[1],inactive
same,Potency,[2],inactive
same,Potency,[20],inactive
